# According to PubChem BioAssay (NCI):
# This is part of a sample that, as a whole, favours compounds with a hit. Of some 83,000 tested, about 20% had one in any assay.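 Percent growth is the endpoint: 0 to 100 indicates growth inhibition (40 means 60% inhibition), 0 means no net growth, and negative values indicate cell death.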 Active and inactive are the calls of the source.
# Test system: NCI/ADR-RES ovarian
# Experiment: NCI-60 one-dose screen, 48 h (100 = growth as untreated, 0 = no growth, -100 = all killed)
# Settings: 10 µM unless noted
# Description: Growth inhibition of the NCI/ADR-RES human […] tumor cell line is measured as a screen for anti-cancer activity. Cells are grown in 96 well plates and exposed to the test compound for 48 hours. Compounds are tested at a single concentration, which is 10^-5 M for most compounds. The reported endpoint is percent growth (GI% or GIPRCNT), where numbers from 0 - 100% represent growth inhibition, and numbers from -100% - 0 represent cell death. For example, a value of 40 represents 60% growth inhibition. A value of 0 means no net growth occurred over the course of the experiment. A value of -40 indicates 40% of cells at the beginning of the experiment died by the end of the experiment. A value of -100 means all cells are dead at the end of the experiment.
# NCI-60 Human Tumor Cell Lines Screen was performed using the standard one-dose NCI protocol, which is described in more detail at https://dtp.cancer.gov/discovery_development/nci-60/default.htm.
# Compounds with GIPRCNT values below 10 were considered active. Activity score was based on GIPRCNT using the following formula: […]
# Score is 0 for GIPRCNT values of 100 or above, 50 for GIPRCNT values of 0, and 100 for GIPRCNT values of -100.
row,Structure (SMILES),growth
1,CC(C)(O)c1cncc(-c2ccc3ncnc(NCc4ccccc4)c3c2)c1,103% (inactive)
2,Cn1ccnc1C(=O)/C=C/c1ccc(CNC(=O)c2ccc(Cl)cc2)cc1,10.4% (inactive)
3,CC(C)c1ccc(NCc2cn(-c3ccc(C(=O)O)cc3)nc2-c2cc(C(F)(F)F)cc(C(F)(F)F)c2)cc1,82.8% (inactive)
4,CCNC(=O)N1CCc2cc(OC)c(OCCc3ccc(OC)cc3)cc2C1c1ccc(Cl)cc1C (stereo not given),13.5% (inactive)
5,CNC(=O)c1c(NC(=O)c2ccccc2C(F)(F)F)sc2c1CCC(=O)C2,28.1% (inactive)
6,CC1=NC2=NC(=O)/C(=C3/N=C(C)C=C(c4ccccc4)N3N)NN2C(c2ccccc2)=C1,108% (inactive)
7,CC/C(=C/c1cc(OC)ccc1O)c1ccc2cc(OC)ccc2[o+]1,33.5% (inactive)
8,CC1(C)CC[C@]2(C(=O)N3CCOCC3)CC[C@]3(C)C(=CC[C@@H]4[C@@]5(C)C/C(=C/c6ccccn6)C(=O)C(C)(C)[C@@H]5CC[C@]43C)[C@@H]2C1,81.4% (inactive)
9,CCCCNNC(=O)c1ccc(-c2cccc(F)c2F)cc1,13.4% (inactive)
10,O=C(CSc1nnc(-c2ccc(Cl)cc2)n1-c1ccccc1)Nc1ccc(Br)cc1,12.3% (inactive)
11,N#Cc1cccc(NC(=O)c2cc(-c3ccc(F)cc3F)ccc2O)c1,4.64% (active)
12,N#Cc1c(NC(=O)c2cccc(C(F)(F)F)c2F)sc2c1CCC(=O)C2,-3.6% (active)
13,CCNC(=O)N1CCc2cc(OC)c(OCCc3ccc(OC)c(N)c3)cc2C1c1cc(C)c(C)cc1C (stereo not given),20.8% (inactive)
14,CCCCCc1ccc(S(=O)(=O)Nc2cc(-c3csc(NC(=O)CN4CCN(C)CC4)n3)ccc2N2CCN(C)CC2)cc1,19.1% (inactive)
15,NC(N)=Nc1ccc(Oc2cccc(NC(N)=Nc3ccc(Br)c(C(F)(F)F)c3)c2)cc1,96.8% (inactive)
16,COc1cc(/C=C2\C(=O)Nc3ccccc32)ccc1OCc1ccc(F)cc1,102% (inactive)
17,O=C(c1ccc(O)c(C(=O)N2Cc3ccc(OCCC[P+](c4ccccc4)(c4ccccc4)c4ccccc4)cc3C2)c1)N1Cc2cccc(F)c2C1,108% (inactive)
18,CNC(=O)c1cc(Oc2ccc3nc(NC(=O)c4cccc(OC(F)(F)F)c4)sc3c2)ccn1,67.3% (inactive)
19,Cc1ccc2c(c1)C13C(=C2Br)CCCN1C(=O)c1ccccc13 (stereo not given),88.4% (inactive)
20,COc1ccc(-n2c(SCc3nnc(NC(=O)c4ccc(Br)cc4)s3)nc3cc(OC)c(OC)cc3c2=O)cc1,78.8% (inactive)

row,Structure (SMILES),growth
1,CCNC(=O)N1CCc2cc(OC)c(OCCc3ccc(OC)cc3)cc2C1c1ccc([N+](=O)[O-])cc1C (stereo not given),12.2% (inactive)
2,O=C(O)c1ccc(-n2cc(CNc3cc(F)c(F)c(F)c3)c(-c3cccc(F)c3)n2)cc1,90.8% (inactive)
3,C#CCOc1ccc(/C=N\Nc2nc(-c3ccc(C)cc3)cs2)cc1OC,96.2% (inactive)
4,CC(=O)Nc1cccc(Nc2nc(N[C@H](C)c3ccccc3)c3ccccc3n2)c1,39.1% (inactive)
5,Cc1nc2ncc(-c3ccc4ncnc(NCc5ccccc5)c4c3)cc2[nH]1,104% (inactive)
6,COc1ccc(C(=O)Nc2ncc(Cc3ccccc3Cl)s2)cc1,5.87% (active)
7,COc1ccc(C(=O)CSc2nc3c(c(Nc4ccc(S(N)(=O)=O)cc4)n2)CCCC3)cc1,103% (inactive)
8,CCCn1cnc2c(c1=N)C(c1ccc(OC)cc1)c1sc3c(C)cccc3c1O2 (stereo not given),7.35% (active)
9,C[C@H]1c2[nH]c3ccccc3c2C[C@H]2C(=O)N(CCCCCCC(=O)NO)CC(=O)N21,106% (inactive)
10,N=c1c2cc(-c3ccccc3)oc2ncn1/N=C/c1ccc(Br)cc1,22.3% (inactive)
11,O=C1[C@@H]2Cc3c([nH]c4ccccc34)[C@H](c3c(Cl)cccc3Cl)N2C(=O)CN1C1CCN(CC2CCCCC2)CC1,74.9% (inactive)
12,N/C(=N\C(N)=N\c1nc2ccccc2s1)c1ccncc1Cl,25.2% (inactive)
13,NS(=O)(=O)c1ccc(-n2cc(-c3cccc(NC(=O)c4ccc(N5CCOCC5)c(C(F)(F)F)c4)c3)nn2)cc1,82.4% (inactive)
14,C#Cc1ccc(C(=O)NCc2ccc(/C=C/C(=O)c3nccn3C)cc2)cc1,9.5% (active)
15,COc1cc(OC)c(S(N)(=O)=O)cc1C(=O)/C=C/c1ccc(C)cc1,37% (inactive)
16,COc1ccc(C2CC(c3ccc(Nc4nc(NCCO)nc(N5CCOCC5)n4)cc3)=Nc3c(N)nc(N)nc3N2)cc1 (stereo not given),107% (inactive)
17,N#Cc1c(-c2cccs2)cc(-c2cnccn2)nc1SCC(=O)c1ccc(F)cc1,96.4% (inactive)
18,C#C[C@]1(O)CC[C@H]2[C@@H]3CC=C4c5sc(-c6ccc(C)cc6)nc5CC[C@]4(C)[C@H]3CC[C@@]21C,56.6% (inactive)
19,CNc1ncc2cc(-c3ccc(-c4ncccc4F)cc3Cl)c(=O)n(CC3OCC(N)CO3)c2n1 (stereo not given),79.4% (inactive)
20,NC(N)=Nc1ccc(Oc2cccc(NC(N)=Nc3ccc(I)cc3F)c2)cc1,100% (inactive)
